# Measurements reported in the supplement of paper PMC6555819.
# Tests used:
# Test in all cases: PBM binding z-score (relative to random genomic background probes); higher = stronger binding; sequences stand for … in GC…GCGATTGACAGCGTAGAATGAAGG
# [1] = tested on: RARb homodimer (NR concentration 270 nM)
# Outline: (§1)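 Binding z-scores were set against random background probes. The data came from custom Agilent 4×180K protein-binding microarrays carrying double-stranded probes with 34-nt variable regions, incubated 1 h with ligand-free nuclear receptor dimers. Partner-specific antibodies detected binding, and scanned fluorescence was regression-normalized.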
# [2] = tested on: RARg:RXRa (NR concentration 270 nM, RXRa partner concentration 90 nM)
# Outline: as §1
# [3] = tested on: RARg homodimer (NR concentration 270 nM)
# Outline: as §1
# [4] = tested on: RXRa DBDmut IVT, anti-RXR (DBD mutation: RXRa K156A/R161A, NR concentration 90 nM)
# Outline: as §1
# [5] = tested on: RXRa homodimer (NR concentration 180 nM)
# Outline: as §1
# [6] = tested on: THRa:RXRa (NR concentration 90 nM, RXRa partner concentration 90 nM)
# Outline: as §1
# [7] = tested on: THRa homodimer (NR concentration 90 nM)
# Outline: as §1
# [8] = tested on: VDR homodimer (NR concentration 270 nM)
# Outline: as §1
Sequence,PBM binding z-score [1],PBM binding z-score [2],PBM binding z-score [3],PBM binding z-score [4],PBM binding z-score [5],PBM binding z-score [6],PBM binding z-score [7],PBM binding z-score [8]
CCAGACAGGGGAGAAGGTAACTCAGCCTCGATTA,-0.0846,-0.296,-0.226,0.218,-0.357,-0.218,-0.17,-0.316
TTACCAAGGTGAGCTGAGGTCGTTGAGCCAACTC,1.75,1.39,0.933,-0.158,1.48,4.77,2.04,1.96
TGAATGAGGCTAAAGATCAGGGAACGTGGCGTCG,-0.821,-0.0145,0.0972,-0.642,0.184,0.0902,-1.04,-0.642
AAACCAAGGTGATCGTGAGGTCGTTGATACTAAC,1.41,2.02,0.373,0.896,1.55,3.5,2.46,2.81
ACAGACAGGTAATGAAGGTAACTCAGGCTATCAT,0.185,0.351,0.385,-0.156,0.59,1.14,0.263,-0.0776
GCTTACGGGTCAAGGGTTATAGCATGAATAGAAT,3.07,5.54,4.39,1.86,7.3,3.14,0.219,0.975
ACTTACGGGTCAACGAGGTGATAGCACGCGTATA,2.98,5.26,4.83,2.19,5.47,3.86,0.952,1.81
TCTTTTAGTTGAAGGGCAACCGACGAGTCCGTTT,1.24,0.599,0.744,1.5,0.842,0.355,-0.174,1.29
ACTAGTTGGTCAGCTGAGGTCCCACACAATTCGG,0.808,0.425,0.578,0.281,0.206,2.75,0.564,-0.00436
TAGCCTAGGTCATTGGGCCAGTGTAGTACGCATC,3,3.57,4.14,1.61,2.7,2.94,0.8,1.07
TGAATGAGGTTACAAGATCAGGGAACGTTGCAAA,0.458,1.79,1.52,0.127,2.26,2.2,0.329,0.106
TGCATGAGGTTAAAGATCAGGGAACGTGGCGTCG,1.02,2.55,1.33,1.43,3.68,2.71,0.949,1.11
TCATATAGGTAAAAGTTGAAAGTCGGTGTGGTAA,0.645,0.703,0.395,1.69,1.83,0.586,-0.0355,0.425
TATACAGGGTGAAAGGCCAGAGTACGAATGTCGA,1.29,1.67,1.69,-0.111,2.07,1.18,-0.0839,0.653
CCTAGTTGGTCAGGAGGTAACACACCGGATATGA,1.01,0.732,0.881,-0.282,0.455,0.766,0.712,0.75
CATAGAGGGTCAGCTAGGCCAGAGTAGGGACGGC,3.06,3.83,4.33,0.356,3.3,2,0.171,0.395
CCGAGTAGGTTATGGGGCATTCACGCAACGGTGA,0.898,0.542,0.597,-0.117,0.816,0.155,-0.0267,0.416
CGTCAAACTTCAAGGTAACGTAACAGAAAGCAGC,0.274,0.163,0.537,0.306,0.376,1.73,1.11,-0.0172
CGTCCAAGTTCAACTAAGGTAACGTAAAGCACGC,2.73,3.63,3.97,4.54,2.79,5.06,2.45,4.43
GCGACTGGGGCATCAGAAGGTTACCATAACTTAA,1.73,1.74,1.06,0.112,0.743,1.24,-0.47,-0.299
ACAGATAGGTGATGAAGGTAACTCAGGCTATCAT,0.0763,0.532,0.586,-0.397,0.485,0.83,-0.19,-0.247

Sequence,PBM binding z-score [1],PBM binding z-score [2],PBM binding z-score [3],PBM binding z-score [4],PBM binding z-score [5],PBM binding z-score [6],PBM binding z-score [7],PBM binding z-score [8]
CATCCAGGGTCAGCTAGGCCAGAGTAGGGACGGC,3.29,4.74,4.96,1.35,4.41,3.18,1.34,1.51
ATCTCTAGGTAACCAAATTCAGTGAATGCCGAAC,0.339,0.22,0.428,0.324,0.301,0.659,0.778,0.572
ATCTCTAGGTAAAGATAGTTCAGCGAATGCAAAT,1.42,0.793,0.971,-0.00603,0.377,0.867,-0.0177,0.508
TCTGCTAGGGCAACGATGGTCAGCTAATCTGCTA,0.762,0.579,0.934,-0.149,-0.0028,0.381,-0.978,-0.735
CCGACTGGGGCATAAGGTTACCACAAGCCAGCCC,1.92,1.8,1.2,-0.196,1.32,2.04,1.37,0.195
AGTCGAAGTTCATCTAGGTAACGTAAGATATGCT,2.11,2.84,3.19,3.88,1.91,2.31,-0.00664,3.81
ATCTCTAGGTAAGACACAGTTCAGTGAAGAACGC,1.33,0.686,0.694,0.59,0.755,0.849,0.689,1.37
CCTGCTAGGTCATGGTCAGCTGATCTACAGTATG,3.13,3.97,4.53,1.96,3.2,3.17,1.23,0.608
TCTATTAGTTGATTAGGGCAATCGAAACAGCGGA,0.402,0.658,0.528,0.966,0.804,0.453,0.15,0.435
ATCTCTAGGTAAGACTCAGTTCAGTGATGAACGC,0.637,0.588,0.547,0.656,0.315,0.739,0.755,1.4
GCATATAGCTAATACAAGGTGAAAGTCCGATTGT,0.396,0.366,0.451,0.494,0.476,1.43,0.866,0.162
TCATATAGGTATAAGGTGAAAGTCGGTGTGGTAA,1.17,0.768,0.521,1.77,1.35,2.68,2.4,0.494
GCGACTGGGGCAAACCAGGTTACCATAAGGTTGG,1.29,0.596,0.516,-0.486,0.616,3.93,0.684,-0.202
CGAACTAGGTCATTGACAGGAAAGTGAATAGTAA,2.15,3.65,3.62,2.19,2.61,2.27,0.512,0.797
ATCTCTAGGTAAAGTTCTGTGAAAGATCGATAGA,-0.0506,0.0649,0.264,0.162,-0.238,0.488,0.369,0.0394
TTACCAAGGTGAAAGGTCCTTGATGCACGCCTTG,1.22,1.67,0.796,-0.243,2.47,2.28,0.542,-0.756
AGAATGTGGTTACCAAAGATCAGGGAAACGCTTG,-0.487,0.0233,0.17,-0.485,0.156,-0.05,-0.409,-0.534
TCATATAGGTAAAAGCTAGGTGAAAGTCCGATCT,0.265,0.433,0.218,1.44,0.939,1.3,0.0247,-0.0504
CGTCCAAGGTCAGCAGATCAGTGAAAGCGACGTG,3.69,4.89,5.8,2.42,3.8,3.42,2.11,0.793
CGTCCAAGGGCAAGGTCAGTGAAAGAGACTCGAA,3.82,3.23,4.43,1.07,2.23,2.9,1.11,1.21
CCGAGTAGGTTATCGGGCATTCAGGCAACGGTGA,0.614,0.431,0.479,-0.164,0.45,0.172,-0.196,-0.435

Sequence,PBM binding z-score [1],PBM binding z-score [2],PBM binding z-score [3],PBM binding z-score [4],PBM binding z-score [5],PBM binding z-score [6],PBM binding z-score [7],PBM binding z-score [8]
TTACCAAGGTGAAAGGTCTTTGATGCACGCCTTG,1.15,1.67,0.887,-0.125,2.43,2.13,0.663,-0.219
CGGCCAAGGTCAGAGAGGTCAGTGAATGCCGAGT,5.45,6.22,7.62,3.44,6.21,4.17,2.42,5.9
TCTAGTTGTTCAAAGGTCACACACTCGAAATGCG,5.28,6.3,6.07,2.05,7.19,4.11,2.21,2.78
ACAGACAGGTGAGTGAAGGTAACGCAGCTGGACG,0.215,0.259,0.522,-0.546,0.362,1.83,-0.423,-0.319
CCGAATGGGGCAGAAAGGTTACCATACCATCCGG,2.38,1.8,1.36,-0.766,1.91,1.07,-0.641,-0.0198
GTACCAAGGTGAATAGGTCGTTGGTGAGTAGGCG,1.93,2.86,1.13,-0.312,1.99,1.71,0.526,0.359
CAAACTAGGTCAAGAGGTCAAAGTGCGCTTCCCG,5.69,8.27,7.86,3.2,8.67,4.46,2.56,4.83
GCTGCTAGATCAACTGATGGTCAGCTAAAGCTCG,-0.449,-0.186,-0.352,-0.229,-0.482,-0.352,-1.12,-0.805
TAGCCTAGGTCATGGGGCCAGTATAGTACGCATC,3.29,4.5,4.7,0.621,3.6,3.49,1.43,1.05
CGTCCAAGTTCAAAGGTCAGTGAAGAGATGACGG,4.6,7.24,6.28,4.85,8.41,3.84,0.506,5.47
CCTATTCGTTGACCATAAGGGCAACCGAAGCTCG,2.14,1.16,1.04,0.173,0.704,1.85,1.57,0.974
CCGATTAGGTTATGGGGCATTCAGGCAACGGTGA,1.11,0.701,0.783,0.4,0.612,1.19,0.572,0.143
GCTCGGAGGCCAAGGTCAGAGCTTTGTCCGTAGA,3.1,2.72,3.69,0.649,1.93,2.64,1.27,0.281
CAAACTAGGTCAAAGTTCAAAGTCGAGCCAACCA,4.52,7.71,6.23,3.95,8.77,4.23,1.21,4.43
GATACAGGGACAAGGCCAGAGTACGCGTATTGAT,0.843,0.288,1.06,-0.24,0.00121,0.874,0.292,0.46
TAGCCTAGGTCATGGGCCATTATACCACGCGAAC,3.25,4.27,4.52,0.45,3.75,3.17,1.37,0.862
TGAATGAGGTTATAAGACCAGGGAACGTTGCAAA,0.0287,1.39,0.814,0.698,1.99,1.77,-0.0902,0.336
ACTAGCAGGCCACGGGTCACTCAAGATTAGTCCG,2.64,2.22,2.04,0.0998,2.18,1.85,0.298,0.215
AGAAGGAGGGCAATGAGTTGATAGCACGGGTGGC,1.51,0.896,1.46,0.955,0.646,0.385,0.339,2.51
AATACAGCGTCACTAGGCCAGAGTAGGTACGAAT,-0.144,-0.145,0.173,-0.271,-0.094,-0.216,-0.342,-0.308
TCATATAGGTAACTGCTAGGTGAAAGTCCGATCT,0.607,0.501,0.315,1.53,0.853,1.43,0.668,0.0262
